Test results from the supplement of paper PMC10338343.
± gives the standard deviation.

How the values were obtained:
[1] = tested on: MILI (PIWIL2) piRISC loaded with L1MC piRNA (26 nt); assay: pre-steady-state target cleavage rate (min^-1); guide: L1MC piRNA 5'p-UAACUAAAUACUAUGCAAGCUGUAGG; higher = faster piRNA-guided slicing of the target
In short: (§1)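 Sequencing of uncleaved targets, normalised to depth and to weakly complementary targets, was the readout of this Cleave-'n-Seq assay. A transcribed, DNA-blocked target RNA library (0.1 nM) was mixed with 1 nM active affinity-purified piRISC carrying one synthetic guide, with or without 500 nM GTSF1 partner protein, in HEPES–potassium acetate buffer at 33 °C for 0–8 or 0–960 min. Three trials were pooled, k3 was capped at 0.0001 min^-1, and a burst-and-steady-state fit gave the pre-steady-state cleavage rate.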

[2] = tested on: EfPiwi piRISC loaded with L1MC piRNA (26 nt); assay: pre-steady-state target cleavage rate (min^-1); auxiliary factor: 500 nM Ephydatia muelleri Gtsf1; guide: L1MC piRNA 5'p-UAACUAAAUACUAUGCAAGCUGUAGG; MIWI and MILI are mouse PIWI proteins and EfPiwi is from a freshwater sponge; tags in brackets are library labels; higher = faster piRNA-guided slicing of the target
In short: as §1

[3] = auxiliary factor: 500 nM mouse GTSF1
[4] = auxiliary factor: none (no GTSF1)

| Sequence | pre-steady-state target cleavage rate [1, 3] | pre-steady-state target cleavage rate [1, 4] | pre-steady-state target cleavage rate [2] |
| --- | --- | --- | --- |
| UCCUGCUAUAGCUUGCAUAGUAUUUAGUUA | 0.221 ± 0.017 | 0.00678 ± 0.0018 | 0.014 ± 0.0046 |
| UCCUGGAUCAGCCUGCAUAGUAUUUAGUUA | 0.244 ± 0.026 | 0.0068 ± 0.0031 | 0.0209 ± 0.006 |
| UCCUGGAUGUCCUUGCAUAGUGUUUAGUUA | 0.0572 ± 0.012 | 0.00445 ± 0.0025 | 0.00951 ± 0.0035 |
| UCCUCCUUGUGCUUGCAUAGUAUUUAGUAA | 0.147 ± 0.021 | 0.0033 ± 0.0024 | 0.00675 ± 0.0029 |
| UCCUGGAACAGCUACCAUAGUAUUUAGUUA | 0.174 ± 0.016 | 0.00403 ± 0.0022 | 0.00309 ± 0.0026 |
| UCCUGGUACAGCUUGCAUAGUAUUUAUGUUA | 0.147 ± 0.036 | 0.0114 ± 0.0044 | 0.00329 ± 0.0024 |
| UCCUGGAUCAGCUUGCAUAGUAAAUAGUUA | 0.171 ± 0.024 | 0.00496 ± 0.0026 | 0.00673 ± 0.0027 |
| UCCUGGAACAAGCUUGCAUAGUAUUUAGUUA | 0.224 ± 0.012 | 0.0116 ± 0.003 | 0.0156 ± 0.0043 |
| UCCUGGAUGUGGUAGCAUAGUAUUUAGUUA | 0.0258 ± 0.011 | 0.00767 ± 0.0031 | 0.00356 ± 0.0033 |
| UCCUGGAUCAACUUGCAUAGUAUUUAGUUA | 0.265 ± 0.017 | 0.00729 ± 0.0025 | 0.0635 ± 0.018 |
| UCCUGGAUCAGGUUGCAUAGUAUAUAGUUA | 0.197 ± 0.017 | 0.00574 ± 0.0022 | 0.00644 ± 0.0033 |
| UCCUGGAUCAGCUUGCAUAGUAUCUAGUUA | 0.205 ± 0.02 | 0.00466 ± 0.0024 | 0.0167 ± 0.005 |
| UCCUGCUCAGCUUGCAUAGUAUUUAGUUA | 0.278 ± 0.014 | 0.00716 ± 0.0018 | 0.065 ± 0.015 |
| UCCUGGUACAGCUUGCAAAGUAUUUAGUUA | 0.11 ± 0.013 | 0.00987 ± 0.0024 | 0.0101 ± 0.0035 |
| UCCUGGUACAGCUUGCACAGUAUUUAGUUA | 0.156 ± 0.013 | 0.0127 ± 0.0032 | 0.0505 ± 0.015 |
| UCCUCCUACACCAUGCAUAGUAUUUAGUUA | 0.243 ± 0.019 | 0.00814 ± 0.0024 | 0.145 ± 0.05 |
| UCCUGCUACAGCUUGCAUAGUAUAAAGUUA | 0.198 ± 0.025 | 0.00349 ± 0.0022 | 0.00347 ± 0.0022 |
| UCCUGCUACAGCUUGCAUAGUAUUUAUUUA | 0.148 ± 0.03 | 0.00466 ± 0.0021 | 0.0055 ± 0.0037 |
| UCCUGGAACAGCAAGCAUAGUAUUUAGUUA | 0.275 ± 0.018 | 0.00588 ± 0.0024 | 0.00853 ± 0.0027 |
| UCCUGGAUGAGCUUGCAUAGUAUUCAGUUA | 0.136 ± 0.026 | 0.00552 ± 0.0023 | 0.00256 ± 0.0023 |
| UCCUGGAUGAGCUUGCAUAGUAUUUAGUGA | 0.193 ± 0.025 | 0.00439 ± 0.003 | 0.00681 ± 0.0032 |
| UCCUGGAACAGCUUGCAUAGUUUUUAGUUA | 0.0586 ± 0.01 | 0.00493 ± 0.0022 | 0.00683 ± 0.0019 |

| Sequence | pre-steady-state target cleavage rate [1, 3] | pre-steady-state target cleavage rate [1, 4] | pre-steady-state target cleavage rate [2] |
| --- | --- | --- | --- |
| UCCUGGAACAGGUUGCAAAGUAUUUAGUUA | 0.144 ± 0.013 | 0.00884 ± 0.003 | 0.0118 ± 0.0039 |
| UCCUGGUAUCAGCUUGCAUAGUAUUUAGUUA | 0.252 ± 0.026 | 0.0221 ± 0.0059 | 0.0704 ± 0.018 |
| UCCUGGAUGAGCUCUGCAUAGUAUUUAGUUA | 0.171 ± 0.01 | 0.0111 ± 0.0033 | 0.00721 ± 0.0028 |
| UCCUGGUACAGCUAGCAUAGUAUUAAGUUA | 0.198 ± 0.032 | 0.00537 ± 0.0026 | 0.00476 ± 0.0024 |
| UCCUGCUACAGCUUGGUUAGUAUUUAGUAA | 0.148 ± 0.021 | 0.00357 ± 0.0022 | 0.00273 ± 0.0024 |
| UCCUCCUACUGCUUGCAUUGUAUUUAGUUA | 0.212 ± 0.013 | 0.00808 ± 0.0019 | 0.0605 ± 0.016 |
| UCCUCCUACAGCUUGGAUAGUAUUUAGUUA | 0.294 ± 0.017 | 0.0109 ± 0.003 | 0.057 ± 0.012 |
| UCCUGCUACUAGCUUGCAUAGUAUUUAGUUA | 0.176 ± 0.022 | 0.0074 ± 0.0023 | 0.00699 ± 0.0025 |
| UCCUGGUACAGCUACCAUAGUAUUUAGUUA | 0.305 ± 0.044 | 0.00616 ± 0.0022 | 0.00432 ± 0.0019 |
| UCCUGCUACAGGUUGCAUAGUAAUUAGUUA | 0.216 ± 0.032 | 0.00697 ± 0.0026 | 0.00595 ± 0.0019 |
| UCCUGGAUCAGCUCGCAUAGUAUUUAGUUA | 0.284 ± 0.019 | 0.00608 ± 0.0029 | 0.0549 ± 0.013 |
| UCCUCCUACAGCUUGCAUAGUCUUUAGUUA | 0.198 ± 0.023 | 0.00522 ± 0.0021 | 0.0068 ± 0.0025 |
| UCCUGCUAGAGCUUGCAUAGUAUUUUGUUA | 0.172 ± 0.025 | 0.00521 ± 0.0022 | 0.00421 ± 0.0016 |
| UCCUGGAUCAGCUUGCAUAGUAUUUGGUUA | 0.245 ± 0.018 | 0.0139 ± 0.003 | 0.00498 ± 0.002 |
| UCCUGCUACAGCUUGAAUAGUAUUUAGUUA | 0.22 ± 0.013 | 0.00812 ± 0.002 | 0.0179 ± 0.0045 |
| UCCUGGUACAGCUUGCAGAGUAUUUAGUUA | 0.121 ± 0.026 | 0.00836 ± 0.0028 | 0.00371 ± 0.0027 |
| UCCUGGUACAGCUUGCAUAGUAUUUAGUUA [g2:g24:cont:t1A] | 0.277 ± 0.018 | 0.0215 ± 0.0056 | 0.0865 ± 0.024 |
| UCCUGGUACAGCUUGCAUAGUAUUAUGUUA | 0.131 ± 0.032 | 0.00435 ± 0.0031 | 0.00349 ± 0.0025 |
| UCCUGCUACACGUUGCAUAGUAUUUAGUAA | 0.215 ± 0.028 | 0.00567 ± 0.0021 | 0.00458 ± 0.0025 |
| UCCUGGAUGAGCUUGCAUUGUAUUUAGUAA | 0.127 ± 0.021 | 0.00311 ± 0.0025 | 0.00311 ± 0.0025 |
| UCCUGGUUCAGCUAGCAUAGUAUUUAGUUA | 0.239 ± 0.026 | 0.0116 ± 0.0027 | 0.0263 ± 0.0083 |
